Experiment [1] can be described thus: NCI Yeast Anticancer Drug Screen. Data for the rad50 strain (AID 155).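 Also: 0% = growth of vehicle-only cultures of the same strain.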 Particulars: S. cerevisiae rad50 strain growth inhibition; at 50.0 µM; active compounds read high. Put shortly:
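DNA repair mutant yeast, compound exposure, growth read-out; inhibition is taken relative to vehicle.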

The nature of experiment [2]: NCI Yeast Anticancer Drug Screen. Data for the mec2-1 strain (AID 157). The settings on record: S. cerevisiae mec2-1 strain, at 50.0 µM, active compounds read high. Put shortly:
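Vehicle-treated cultures served as reference for growth inhibition of compound-exposed mec2-1 yeast.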

Experiment [3] is described as follows: NCI Yeast Anticancer Drug Screen. Data for the sgs1 mgt1 strain (AID 161).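 Also: 0% = growth of cultures given vehicle only.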 The settings on record: S. cerevisiae sgs1 mgt1 strain, at 50.0 µM, active compounds read high. Put shortly: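 Genetically altered yeast, compound exposure, growth inhibition relative to vehicle.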
Experiment [4] can be described thus: NCI Yeast Anticancer Drug Screen. Data for the cln2 rad14 strain (AID 165).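 Also: 0% = growth equal to vehicle treated cultures.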 Particulars: S. cerevisiae cln2 rad14 strain, at 50.0 µM, active compounds read high. Put shortly: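 Each compound was tested on cln2 rad14 yeast. Inhibition of growth was calculated against vehicle-exposed controls.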
Experiment [5] in a line: NCI Yeast Anticancer Drug Screen. Data for the bub3 strain (AID 167). The settings on record: S. cerevisiae bub3 mutant strain, at 50.0 µM, active compounds read high. Put shortly:
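In this screen, a yeast mutant lacking normal mitotic checkpoint function is challenged with compound. Relative growth versus vehicle gives the inhibition value.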

Experiment [6] can be described thus: NCI Yeast Anticancer Drug Screen. Data for the mlh1 rad18 strain (AID 175). The settings on record: S. cerevisiae mlh1 rad18 strain growth inhibition; at 50.0 µM; active compounds read high. Put shortly: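 Vehicle-treated cultures served as the reference for growth inhibition in a yeast strain carrying DNA damage repair alterations exposed to each compound.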

Our source for the growth inhibition values is PubChem BioAssay (NCI).

This is part of a sample that, as a whole, favours compounds with a hit. Of some 79,000 tested, about 15% had one in any assay. A number with no mark means an inactive call. Active and inactive are the calls of the source. Rule as the data show it: active = growth inhibition above about 70%; inactive = the rest.

Regarding `Cn1nc(-c2ccccc2)c2c(/C=C/c3ccc(F)cc3)onc2c1=O`, the growth inhibition was -14.4% in experiment [1]; -17.9% in experiment [2]; 8.55% in experiment [3]; 8.35% in experiment [4]; 0.05% in experiment [5]; -15.3% in experiment [6].
With `CCc1cccc(C(C)CC)c1N=C(NC(=O)c1ccccc1C(=O)NC(=Nc1c(CC)cccc1C(C)CC)SC)SC` (stereo not drawn), the growth inhibition was -0.7% in experiment [1]; -3.15% in experiment [2]; 5.3% in experiment [3]; 6.3% in experiment [4]; 15.1% in experiment [5]; -5.15% in experiment [6].
For `CC(=O)NCC(O)C(O)C(O)C(O)COC(=O)c1ccccc1` (stereo not drawn), the growth inhibition is 6.6% in experiment [1]; -1.25% in experiment [2]; 19.2% in experiment [3]; -6.45% in experiment [4]; -2.15% in experiment [5]; -5% in experiment [6].
In the case of `O=C(COC(=O)c1cccc([N+](=O)[O-])c1)c1ccc(Br)cc1`, the growth inhibition in experiment [1] was 6.55%; in experiment [2], 20.3%; in experiment [3], 1.55%; in experiment [4], -16.2%; in experiment [5], 7.3%; in experiment [6] it was 5.8%.
For the compound `CCC1CCC(OC(=O)Nc2cccc3ccccc23)CC1` (stereo not drawn), the growth inhibition in experiment [1] is 12.2%; in experiment [2], -26.1%; in experiment [3] it was -5.35%; in experiment [4] it was 3.7%; in experiment [5], 4.85%; in experiment [6] it was -10.4%.
Take `Cc1ccccc1N=Nc1c(-c2ccccc2)nn(C(N)=S)c1-c1ccccc1`: the growth inhibition in experiment [1] was 36.2%; in experiment [2], 7.2%; in experiment [3], 24.1%; in experiment [4] it was 4.05%; in experiment [5], 0.95%; in experiment [6], 19%.
`CCc1ccc(NC(=O)CCC(=O)O)cc1`: the growth inhibition in experiment [1] was -1.15%; in experiment [2], -9.15%; in experiment [3] it was 4.75%; in experiment [4], -90.5%; in experiment [5], -4.9%; in experiment [6] it was -16.9%.
As to `O=C1c2ccsc2C(=O)c2sc(CO)cc21`, the growth inhibition was 90.3% (active) in experiment [1]; 91.2% (active) in experiment [2]; 91% (active) in experiment [3]; 91.8% (active) in experiment [4]; 90% (active) in experiment [5]; 83% (active) in experiment [6].
For `O=C(O)[C@@H]1[C@H](C(=O)O)[C@H](C(=O)O)C[C@@H]1C(=O)O`, the growth inhibition is 6.2% in experiment [1]; -33.9% in experiment [2]; -24.9% in experiment [3]; -1.85% in experiment [4]; -69% in experiment [5]; 20.1% in experiment [6].
On to `CC(C)=C1C(=O)C[C@@]2(C)C[C@H]3OC3(C)CC/C=C(/C)CCC12` (stereo partly drawn), for which the growth inhibition in experiment [1] is 14.9%; in experiment [2] it was 11.7%; in experiment [3] it was 19.8%; in experiment [4] it was 12.9%; in experiment [5], 30.2%; in experiment [6], -62.5%.
Regarding `c1ccc(Cc2ccc3ccccc3c2)cc1`, the growth inhibition in experiment [1] was 35.3%; in experiment [2] it was 14.6%; in experiment [3], 11.8%; in experiment [4], -26.6%; in experiment [5] it was 12.2%; in experiment [6] it was 50.2%.
As to `C=C1C(=O)OC2CC3(C)C=CC(=O)C(=C)C3CC12` (stereo not drawn), the growth inhibition was 6.75% in experiment [1]; 20.6% in experiment [2]; 34.4% in experiment [3]; 39.9% in experiment [4]; 26.8% in experiment [5]; 23.4% in experiment [6].
On to `COc1ccc(C(C#N)C(=O)CCC(=O)C(C#N)c2ccc(OC)c(OC)c2)cc1OC` (stereo not drawn), for which the growth inhibition in experiment [1] is 28.3%; in experiment [2] it was 2.9%; in experiment [3], -8.65%; in experiment [4] it was -15.3%; in experiment [5], -2.8%; in experiment [6], 26.8%.
Consider `CC(C)C(CNC(=O)c1ccc([N+](=O)[O-])cc1)(C(C)C)C(C)C`, for which the growth inhibition in experiment [1] was -2.6%; in experiment [2], -36.2%; in experiment [3], -3.85%; in experiment [4], -3.7%; in experiment [5], 17.8%; in experiment [6], -1.65%.
`CCCCC(CC)(SC(CC)C(N)=O)C(N)=O` (stereo not drawn): the growth inhibition was -2.2% in experiment [1]; -0.55% in experiment [2]; 16.9% in experiment [3]; 20.1% in experiment [4]; 5.75% in experiment [5]; -5% in experiment [6].
Consider `CCCC[Si](C)(C)CCCC`, for which the growth inhibition is -6.35% in experiment [1]; -5.95% in experiment [2]; -24.9% in experiment [3]; -11.2% in experiment [4]; -2.1% in experiment [5]; -5.3% in experiment [6].
Turning to `O=c1n(-c2ccccc2)c(=O)n2n1C1C=CC2C23C=CC12CCCC3` (stereo not drawn), the growth inhibition in experiment [1] is 13.8%; in experiment [2] it was 7.85%; in experiment [3], 9.05%; in experiment [4], 12%; in experiment [5], 26.2%; in experiment [6] it was 22.8%.
On to `CCNc1ncnc2sc(SCc3ccccc3)nc12`, for which the growth inhibition is -39.3% in experiment [1]; -20.8% in experiment [2]; -12.7% in experiment [3]; -0.6% in experiment [4]; -31.1% in experiment [5]; -37.1% in experiment [6].
Consider `COc1ccc2c(c1)Sc1c(Cl)c3c(c(Cl)c1=N2)Sc1cc(OC)ccc1N=3`, for which the growth inhibition was 19.5% in experiment [1]; -4.75% in experiment [2]; 0.7% in experiment [3]; 21.7% in experiment [4]; -2.2% in experiment [5]; 13.9% in experiment [6].
As for `NC1CCCCC1NCCNC1CCCCC1N` (stereo not drawn), the growth inhibition is -3.15% in experiment [1]; 9.35% in experiment [2]; 16.4% in experiment [3]; -12.9% in experiment [4]; 42.4% in experiment [5]; 10.8% in experiment [6].
For the compound `CC(=O)OCC(C)Cc1ccc(C(C)(C)C)cc1` (stereo not drawn), the growth inhibition in experiment [1] is 3%; in experiment [2], 0.3%; in experiment [3], 0.7%; in experiment [4], -4%; in experiment [5], 9.6%; in experiment [6] it was -2.4%.
On to `CC(C)C(=O)Nc1ccccc1-c1ccccc1`, for which the growth inhibition in experiment [1] was 14.3%; in experiment [2], -1.45%; in experiment [3], -9.35%; in experiment [4], -1.4%; in experiment [5], 0.05%; in experiment [6], 8.8%.
For `CC(C)(C)CNC(=S)Nc1ccccc1`, the growth inhibition was 3.45% in experiment [1]; 2.6% in experiment [2]; 3.4% in experiment [3]; 3.55% in experiment [4]; -2.05% in experiment [5]; 10% in experiment [6].
On to `C/C(O)=C(/C=NC(=S)c1ccncc1)C(=O)Nc1ccccc1`, for which the growth inhibition was -36.8% in experiment [1]; -1.8% in experiment [2]; -49% in experiment [3]; -26.5% in experiment [4]; -45.1% in experiment [5]; -36.3% in experiment [6].
For the compound `Cc1ccc(S(=O)(=O)N/N=C2/CC3CCC2C3)cc1` (stereo not drawn), the growth inhibition in experiment [1] was 5%; in experiment [2] it was 1.3%; in experiment [3], -19.7%; in experiment [4], -9.4%; in experiment [5], 17.3%; in experiment [6], -15.3%.
For the compound `CC1=NC(=Cc2ccc(O)cc2)C(=O)N1n1c(-c2ccccc2)nc2ccccc2c1=O`, the growth inhibition in experiment [1] is -4.7%; in experiment [2] it was -10.3%; in experiment [3] it was -5.35%; in experiment [4] it was 2.6%; in experiment [5], -10.8%; in experiment [6], 3.45%.
With `CCCCC(O)CNc1ccccc1` (stereo not drawn), the growth inhibition in experiment [1] is -7.4%; in experiment [2] it was 14.7%; in experiment [3] it was 5.7%; in experiment [4], -5.75%; in experiment [5], 9.65%; in experiment [6] it was 3.75%.
Turning to `CC1(C)CCC[C@@]2(C)C1C[C@H](O)[C@@]1(C)O[C@@](C)([C@H](O)CO)CCC21` (stereo partly drawn), the growth inhibition in experiment [1] was 28.6%; in experiment [2] it was 33%; in experiment [3], 56%; in experiment [4], 69.1%; in experiment [5] it was 29.2%; in experiment [6], 70.9% (active).
`O=[N+]([O-])c1ccc(C2CC(c3ccccc3)=NN2c2ccccc2)cc1` (stereo not drawn): the growth inhibition is 7.65% in experiment [1]; -8.85% in experiment [2]; 1.3% in experiment [3]; -8.9% in experiment [4]; 17.9% in experiment [5]; -9.05% in experiment [6].
Take `CCOC(=O)c1ccc[n+]([O-])c1`: the growth inhibition in experiment [1] is -2.35%; in experiment [2] it was -9.95%; in experiment [3], -18.6%; in experiment [4], -107%; in experiment [5], -13.2%; in experiment [6] it was -10.8%.
On to `N=C(N)SCCSC(=N)N`, for which the growth inhibition was -13.5% in experiment [1]; -8.4% in experiment [2]; -30.6% in experiment [3]; 9.7% in experiment [4]; -16.4% in experiment [5]; 12.9% in experiment [6].
As to `COC(=O)C1(OC)C(=O)NC2=C1C(=O)c1ccccc1C2=O` (stereo not drawn), the growth inhibition is -12.1% in experiment [1]; -13% in experiment [2]; -4.1% in experiment [3]; -18.8% in experiment [4]; 9.3% in experiment [5]; 4.8% in experiment [6].
Regarding `Cc1cccc(C(=O)OCc2ccccc2CN2CCCCC2)c1`, the growth inhibition was -5.15% in experiment [1]; -9.75% in experiment [2]; -12.9% in experiment [3]; -21.6% in experiment [4]; 2.85% in experiment [5]; -3.6% in experiment [6].
On to `O=c1[nH]c(Nc2cccc(Br)c2)nc2nc[nH]c12`, for which the growth inhibition in experiment [1] is -53.2%; in experiment [2], -8.65%; in experiment [3], -23.9%; in experiment [4], -45.4%; in experiment [5], -5.9%; in experiment [6] it was -37.5%.
In the case of `CC(C)(C)C1CCC(C(=O)O)CC1` (stereo not drawn), the growth inhibition in experiment [1] is 24.4%; in experiment [2] it was -3.05%; in experiment [3] it was 19.8%; in experiment [4] it was 10.6%; in experiment [5] it was 5.6%; in experiment [6] it was 24.9%.
On to `C/C=C/C(=O)N1C(=O)OC[C@@H]1c1ccccc1`, for which the growth inhibition in experiment [1] is 37.4%; in experiment [2], 54.5%; in experiment [3], 49.7%; in experiment [4] it was 46.6%; in experiment [5], 53.6%; in experiment [6], 31.9%.
As for `Cc1cccc(N=C2NC(=O)C(CC(=O)Nc3ccccc3Cl)S2)c1` (stereo not drawn), the growth inhibition in experiment [1] was -16.8%; in experiment [2], -35.8%; in experiment [3] it was 12.8%; in experiment [4], 7.45%; in experiment [5], 0.95%; in experiment [6] it was -1.55%.
Take `Cc1ccc2ccccc2c1C(=O)c1ccccc1Cc1cccc2ccccc12`: the growth inhibition in experiment [1] is 17.6%; in experiment [2], 2.65%; in experiment [3] it was 10.6%; in experiment [4], 2.2%; in experiment [5], 4.55%; in experiment [6] it was -1.05%.
